Shown are actives, neighbours in structure and some others; about 8.1% of the full set was active somewhere.
KB-3-1 tox: qHTS assay for MDR1-selective chemotherapeutics: Primary screen using the parental adenocarcinoma cell KB-3-1. Potency, µM (titrated, usually from 46.1 µM), usual class: cytotoxic. AID 1347075, 2019. KB-3-1 viability, CellTiter-Glo ATP luminescence, 72 h. 1.4% of 400,000 active; note: % is set by controls: 0 for no effect and ±100 for the full control effect; nearly all actives have a fitted effect of over 60% in size
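Luminescent ATP read-out (CellTiter-Glo) measures survival of drug-naive KB-3-1 cells after 72 h compound exposure at 37 °C. Titration series was screened from lowest to highest concentration, with DMSO vehicle plates as background controls.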
MCF10A rereplic: A quantitative high throughput screen for small molecules that induce DNA re-replication in MCF 10a normal breast cells | MCF 10A DNA re-replication, Hoechst nuclear intensity, 48 h | Potency, µM (highest dose often 46.1 µM), for inactives: at the highest dose activity, positive = re-replication, actives largely listed as activators | 2.9% of 350,000 active | AID 624296, 2012; note: % of control where 0% means no effect; nearly all actives have a fitted effect of over 50% in size
KB-V1 cytotox: qHTS assay for MDR1-selective chemotherapeutics: Primary screen using the drug-selected MDR subline cells KB-V1; KB-V1 MDR cells viability, CellTiter-Glo, 72 h; Potency, µM (series often up to 46.1 µM), actives largely listed as cytotoxic; 3.4% of 400,000 active; AID 1347076, 2019; note: % is set by controls: 0 for no effect and ±100 for the full control effect; nearly all actives have a fitted effect of over 60% in size
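Compound-treated KB-V1 multidrug-resistant cells, 72 h, 37 degrees C; viability by CellTiter-Glo. Fitted qHTS curves give the values.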
ELG1 DNA repair: qHTS screen for small molecules that inhibit ELG1-dependent DNA repair in human embryonic kidney (HEK293T) cells expressing luciferase-tagged ELG1. 2.3% of 330,000 active. AID 504467, 2011. Potency, µM (highest dose often 46.1 µM), for the others: top-dose activity change, negative = inhibition, hits mostly inhibitors. HEK293T ELG1-luciferase reporter, luminescence, 16 h; DNA damage induced by 5-fluorouridine; note: % is set by controls: 0 for no effect and ±100 for the full control effect; nearly all actives have a fitted effect of over 55% in size
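Quantitative HTS, concentration-response format. 2,000 cells/well co-treated with 5-fluorouridine and compound, 16 hr in 5% CO2 at 37 °C; ONE-Glo luminescence read after 30 min.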
SW480 rereplic: A quantitative high throughput screen for small molecules that induce DNA re-replication in SW480 colon adenocarcinoma cells. SW480 DNA re-replication, Hoechst DNA content imaging, 48 h. 1.8% of 340,000 active. Potency, µM (doses to about 46.1 µM), for inactives: at the top dose re-replication activation, most hits filed as activators; note: % of control where 0% means no effect; nearly all actives have a fitted effect of over 55% in size
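Treated cells incubate 48 hr (37 C, 5% CO2), are stained 40 min with Hoechst, and nuclear fluorescence is enumerated; a rise in nuclei with high DNA signal marks re-replication.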
* marks the source's active call; other numbers are inactive results; i = inactive; ? = inconclusive; nt = no result given; [ ] = dose if it differs, or a comment. Calls come from the whole dose curve; as a rule, active = well fitted curve in the direction sought with a large enough effect; inconclusive = small, poorly fitted or top-dose-only effect, or another doubt; inactive = no such curve, though single readings can be large; an effect the other way counts as inactive or inconclusive. Potency is the fitted concentration of half-maximal effect.

SMILES | KB-3-1 tox | MCF10A rereplic | KB-V1 cytotox | ELG1 DNA repair | SW480 rereplic
CC(NC(=O)c1ccc(Br)cc1)c1ccc2c(c1)CCCC2 (stereo unspecified) | i | 15% | ? | -15% | -7%
COc1cccc(CNc2nc3cc(-c4ccccc4)sc3c(=O)n2C)c1 | 7.3µM* | nt | 2.3µM* | nt | nt
COc1ccc(CN(C)C(=O)c2cccc(NS(=O)(=O)c3ccccc3)c2)cc1F | i | 3% | 8.2µM* | 0% | -2%
Cc1cccc(C)c1NC(=O)C(CCc1ccccc1)n1c(=O)c(-c2ccccc2)nc2ccccc21 (stereo unspecified) | i | nt | ? | nt | nt
COc1ccc(CNC(=O)NC2CCCCC2)cc1 | i | 3.7µM* | i | ? | 18µM*
COc1cccc(C2C(C#N)=C(C)NC3=C2C(=O)CC(C)(C)C3)c1 (stereo unspecified) | i | -4% | i | -4% | 0%
CC1=NN(c2ccccc2)C(=O)/C1=C/c1c(O)n(-c2ccc(F)cc2)[nH]c1=O | 21µM* | -11% | 7.3µM* | ? | ?
O=C1C(C=Nc2ccccc2)=C(O)c2ccccc21 | i | -3% | i | ? | -6%
CCN1C(=O)[C@H]2[C@@H](c3ccc(-c4cccc(Cl)c4)c(OC)c3)N[C@@](CC(C)C)(C(=O)OC)[C@H]2C1=O | ? | 5.8µM* | i | -13% | ?
O=c1c(S(=O)(=O)c2ccc(Cl)cc2)cn(Cc2ccccc2)c2ccc(F)cc12 | i | 3% | 4.1µM* | -20% | -4%
CCn1c(=O)c(C(=O)NNS(=O)(=O)c2ccc(Cl)cc2)c(O)c2ccccc21 | i | ? | 15µM* | 16% | -8%
CNC(=S)N1N=C(c2ccccc2)CC1c1ccccc1Cl (stereo unspecified) | ? | ? | i | 4% | 10%
Cc1[nH]n(-c2ccc(Br)cc2)c(=O)c1/C=N/NC(=O)c1ccccc1 | 7.3µM* | -2% | 1.3µM* | ? | ?
O=C(CCCOc1ccccc1)N1CCc2ccccc2C1 | i | -3% | i | ? | -11%
CCOC(=O)C1CCCN(C(=O)c2sc3nc4n(c(=O)c3c2C)CCC4)C1 (stereo unspecified) | i | -3% | i | 12% | 2%
CCC1(c2ccc(F)cc2)NC(=O)N(CC(=O)NC2CC2)C1=O (stereo unspecified) | i | 2% | i | ? | -3%
Cc1ccc(CN(C)C(=O)CSc2nnc3n2CCCCC3)c(C)c1 | i | 11% | 15µM* | 2% | -2%
CCOC(=O)c1c(N)sc2c(OCC)c(Br)ccc12 | i | ? | i | 9% | 21µM*
O=C(Nc1ccc2c(c1)CCC2)c1ccc(Br)o1 | i | 21µM* | i | ? | -1%[9.22 µM]
Cc1oc2c(c1C(=O)N1CCC(C)CC1)C(=O)c1ccccc1C2=O | 21µM* | 18% | 18µM* | ? | 12µM*
Cc1ccccc1C(=O)Nc1c(C(=O)Nc2cccc(F)c2)oc2ccccc12 | i | nt | i | nt | nt
O=C(c1cc(-c2ccncc2)nc2ccccc12)N1CCN(c2ccccn2)CC1 | 13µM* | 10µM* | ? | ? | 18µM*
CCN(CC)CCOc1ccc(C(O)(Cc2ccc(Cl)cc2)c2ccc(C)cc2)cc1 (stereo unspecified) | nt | 9.4µM* | nt | nt | ?
COc1ccccc1S(=O)(=O)Cc1ccc(C(=O)N2CCCC2)o1 | i | 22% | ? | 1% | -1%
Cc1ccccc1NC(=O)CSc1nnc(-c2ccccc2)n1-c1ccccc1 | i | 0% | ? | 2% | 6%

Assay outcomes: PubChem, National Center for Advancing Translational Sciences (NCATS)
